# Test results taken from PubChem BioAssay AID1486 (The Scripps Research Institute Molecular Screening Center, 2009).
# Out of some 220,000 compounds screened, about 2,400 (1.1%) were called active. The full list was thinned out, with actives kept by preference. Values without a mark were called inactive.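 The calls were made as follows: active = inhibition above a per-campaign cutoff, the mean inhibition of all tested compounds plus 3 SD (cut at about 27% in these data); inactive = the rest.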
# Experiment: growth loss in parental Ba/F3 cells – cell-based, murine pro-B, CellTiter-Glo luminescence, counter-screen for JAK2V617F inhibitor project (AID 1486);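 also: 0% = DMSO wells and 100% = JAK Inhibitor I control wells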
# Conditions: Ba/F3 parental viability, CellTiter-Glo ATP luminescence; at 5.6 µM; hits give high values
row,SMILES,inhibition
1,COc1cc(OC)cc(C2(C#N)CCN(C)CC2)c1,-2.96%
2,O=c1c2ccccc2nc(/C=C/c2ccco2)n1-c1ccccc1O,-6.32%
3,CCOP(=O)(OCC)C(NC(=O)NC)C(N)=O (stereo not given),4.51%
4,CC(C)c1ccc(-n2c(O)c(/C=N/N3CCOCC3)c(=O)[nH]c2=S)cc1,2.53%
5,O=c1[nH]c(=O)n(CCc2ccc(F)cc2)c(O)c1/C=N/N1CCCCC1,-4.39%
6,CCOc1cccc(=NC2CCCCC2)c2c(C)[nH]c(C)c12,50.8% (active)
7,COc1ccc(-n2c(O)c(C(C)=Nc3ccc4c(c3)CCC4)c(=O)[nH]c2=O)cc1,2.36%
8,O=C1CC(=O)N(Cc2ccccc2)C(=O)N1CCCCCCN1C(=O)CC(=O)N(Cc2ccccc2)C1=O,-0.44%
9,CNC(=O)O/N=C(\N)Cc1csc2ccc(Cl)cc12,3.22%
10,COCc1cc(OC(=O)N(C)C)nc(-c2ccc(C)c(Cl)c2)n1,3.28%
11,Cc1ccc(CN2CCCC(C(=O)c3ccc4c(c3)OCO4)C2)cc1C (stereo not given),2.33%
12,CCCCCCCCCCCCn1ccc(=N)cc1,102% (active)
13,CC/C(=N\NC(=O)c1ccccc1O)c1c(O)n(Cc2ccccc2)c(=O)[nH]c1=O,-2.72%
14,CCC(C)n1c(O)c(/C=N/Nc2nc3c(c(=O)n(C)c(=O)n3C)n2C)c(=O)[nH]c1=S (stereo not given),-0.78%
15,CN(C)CC1Oc2ccccc2OC1(O)c1ccccc1 (stereo not given),8.72%
16,CC1=CC(=Cc2sc3ccccc3[n+]2C)C=C(C)O1,106% (active)
17,CCOc1ccc(-c2cc(C)[n+](CCN(CC)CC)c(-c3ccc(OCC)cc3)c2)cc1,81.7% (active)
18,COc1ccc(-n2c(-c3ccccc3)nc3ccccc3c2=O)cc1,1.83%
19,CC1=C(C(=O)Nc2ccccc2)S(=O)(=O)CCO1,0.55%
20,CC1(C)Cc2c(C#N)c(N3CCNCC3)nc(-c3ccco3)c2CS1,1.77%
